According to PubChem BioAssay (EPA / NIEHS):
Results filed as inconclusive are left out. Calls of active or inactive are those of the source. How the source made its calls: active means hit-call score of the fitted dose curve at least 0.9, where 1 is the maximum; inconclusive means response in the unintended direction; inactive means score below 0.9.

Legend:
[1] = TAMU_PeakParms_SingleDonor1434_Asystole: Texas A&M University (TAMU) 1.5-hr Human Induced Pluripotent Stem Cell (iPSC)-derived Cardiomyocytes Calcium (Ca+2) Flux Assay for Cardiotoxicity: Asystole (quiescence of beating) (AID 2284328)
Summary of the method: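 Human iPSC-derived cardiomyocytes (donor 1434) were exposed to 0.2, 1, 10 and 100 uM compound in 0.5% DMSO for 90 min at 37C. Ca2+-dye fluorescence gave average peak frequency; POD is EC95, a 95% beat-rate drop versus DMSO.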

[2] = IUF_NPC1_cytotoxicity_72hr: Cytotoxicity Assessment at 72 hours in the Leibniz Research Institute for Environmental Medicine (IUF) Neural Progenitor Cell Proliferation Assay (NPC1) (AID 2284332);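 further: rising LDH signal means more cytotoxicity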
Summary of the method: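 Membrane-integrity loss is scored from LDH released into the medium, detected as resorufin fluorescence, with activity fitted upward relative to baseline. Test material stays on human fetal-derived progenitor spheres for 72 h.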

For `OC[C@@H](O)[C@@H](O)[C@H](O)[C@@H](O)CO`, the outcome [1] was “inactive” and the outcome [2] was “inactive”.

In the case of `CC(CCl)OP(=O)(OC(C)CCl)OC(C)CCl` (stereo not drawn), the outcome [2] is reported as “inactive”.
